We go through 69 sequences from PubChem BioAssay AID1508600 (Functional Genomics Laboratory (NCATS/FGL), 2020).

Hit rate of the full screen: of about 53,000 sequences, about 3,700 (7%) were called active.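 Rule for the calls: active = gene knockdowns whose robust z-score for IL-1 alpha signal is at least 2 or at most -2, so actives lie on both sides; inactive = the rest.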 This excerpt belongs to a sample that is enriched for actives.

The assay in a line: Components of the Cytosolic LPS Sensing Pathway: Gene Identification via Genome-wide siRNA Screen.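 Note: robust z of the log signal after scaling to non-targeting control siRNA wells of the plate.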 The note with it: RAW264.7 macrophages, IL-1a HTRF, actives lie on both sides, screened at 100 nM (by protocol), cells primed 5 h with Pam3CSK4 first. In short, it runs like this:
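Cells (RAW264.7, 1×10^4 per well) were transfected with siRNA at 100 nM and cultured 48h at 37 degrees C. Pam3CSK4 was added for 5 hours; LipidA transfection followed for 24 hour. IL-1a was then measured by HTRF.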
Background: In TR-FRET formats the signal depends on donor and acceptor labels being close together.
On to GGUCCAAGCCUUUUCUAGATT against Glmp, for which the z-score was 0.305 (inactive).
Turning to “CGAUCGGCGACCUUUUAGATT against Irak3”, the z-score is -0.527 (inactive).
With GGUAAACCAAACAAAACCATT against Rpl35a the figure was 0.264 (inactive); with GGAAGAUGAAGAGUCAGAGTT against Setd1b, -2.52 (active).
The result for CGACGACUAGACCUCAUCUTT against Dtx4 reads -0.624 (inactive); that for CCUUCUGUAUAGGUUCUGGTT against Slc41a3, 0.716 (inactive); that for GGAACAGACAGAGAACACATT against Tgm6, 2.54 (active).
With GGAAGUUGUUGGGAACUUCTT against Afmid the figure was -0.401 (inactive); with CCAUACCAAUGAAUGCCUCTT against Fas, -1.4 (inactive); with GGUUUGAUUAUACCUAUCATT against Tenm2, -0.337 (inactive).
AUGAAAACCAUUCCCAAUUTT against Olfr435: the z-score was 5.22 (active).
The result for GGAGUUCCUAUUUAAUCCCTT against Hoxb8 reads -0.419 (inactive).
Turning to GGAAUUUUUAGGAAUGGUGTT against Slc35f2, the z-score is -1.38 (inactive).
“GGAAGAUAAUAUCCUUUGGTT against Olfr734”: the z-score was -1.02 (inactive).
As for CCGUGAUAAUGUAACACCUTT against Prtg, the z-score was 0.0383 (inactive).
Regarding CGAGAUAGAGUCUGGAAUUTT against 1700092C17Rik, the z-score is 3.91 (active).
The result for GGAAAGCUUGAAUGUUGAGTT against Mup3 reads 1.44 (inactive); that for GGAAGAAAUGAUGAAUGACTT against Chmp2a, 2.36 (active).
Take GCCUUCGUCUCCAAGUAUATT against Plagl1: the z-score is -0.305 (inactive).
Turning to GGUGUUACCCUCCUUAGAGTT against Tmem230, the z-score was -1.03 (inactive).
Turning to CCUCUAUUCUCCGUCUAUGTT against Fars2, the z-score is 2.45 (active).
The result for GGAAAGAGGGUUUAUUUUGTT against 4930556L07Rik reads 0.919 (inactive); that for GGGCUUAUGGAGUUGUAAATT against Avpi1, -0.633 (inactive); that for CGUAGAAGAGUACAUGAUUTT against Pdcd10, -0.526 (inactive).
With GCCAAUGCAGGGUAAGUACTT against Tmtc2 the figure was -2.83 (active); with GCGGUAUGGCAUGGUACAUTT against LTO1, -0.855 (inactive).
Take GCACCAUUUUGAUCGUCAUTT against Olfr519: the z-score is 0.341 (inactive).
As to GGACAUCAGUUGUCCUAGCTT against Ano6, the z-score was -0.285 (inactive).
The result for GGCAAUAAAUAUCCAGAAATT against Crygn reads 1.02 (inactive).
As to CGAUAUUUGGUGUGAAAUGTT against Tmem70, the z-score was -0.609 (inactive).
With GGAAACUUUUGGAAGACUATT against Jmjd6 the figure was 2.02 (active); with GGCACCUUUCAACGUAACCTT against Ntn3, 1.32 (inactive).
The result for GCGGUAAGAACGUGGAACUTT against Tent5b reads 0.536 (inactive); that for CCUCAUUGUGUCGUCUUACTT against Zer1, -0.421 (inactive); that for GGAAACAUUAGAAUCUUGUTT against Lin52, -2.23 (active).
With CCCAGAAGACCCGAACUUUTT against E130006D01Rik the figure was 0.378 (inactive); with GGUGGUAAUUGGUGUGGCATT against Slc9b2, -0.188 (inactive).
Take GGAUCCUUCGAAUCCUGAATT against Cst11: the z-score was -0.372 (inactive).
For the sequence GCAACAUUGGAUGUACUCATT against Hdac10, the z-score is -2.63 (active).
The result for CGACUGGAUACCAAAUUACTT against Mtrex reads -1.21 (inactive); that for GGUGUUUGAUAGGUAUCUUTT against Ptpa, -1.12 (inactive).
With GGACAACAGUGGAAGGCUCTT against Serpinb1a the figure was 0.841 (inactive); with GCAAAUGACUUCCAACAAUTT against Uqcrq, 3.84 (active).
Take GGUCAUCAACGUGCUAGAGTT against Nucb1: the z-score was -1.3 (inactive).
Take CCCGGUUCUUAGGUUUGUATT against Prr15l: the z-score is 1 (inactive).
Regarding CCAAAUUAUCACCCUGUUCTT against Olfr763, the z-score is -0.0232 (inactive).
For GCAAAGUCCAGUGAACAACTT against Gtse1, the z-score is -1.15 (inactive).
With GCCAUGACCAUCUUUCUCUTT against Olfr1413 the figure was -3.03 (active).
As to CCAUAUCGAGUACCUCCAATT against Rtn4rl1, the z-score is -0.522 (inactive).
AAUGCUCAGAAAGAAUAACTT against Sprr2e: the z-score was -0.31 (inactive).
Turning to GGACUUUUCUUUUGGAAGGTT against Nbl1, the z-score is -0.08 (inactive).
The result for GGAACCUGAAAAUGUAUGUTT against Cxcl10 reads 0.988 (inactive); that for GAUGGAGAAACUGAAGAAGTT against Olfml2a, -0.117 (inactive); that for GGAUGCUGAAGUAAUAGUGTT against Tbc1d15, 0.0714 (inactive).
For GGAACUAUACCAAAGGCAATT against Cfap65, the z-score is -0.198 (inactive).
Take GGCGAAUGAAGGUUUCUGGTT against Pex11b: the z-score was -0.581 (inactive).
With GGUCGUGAUAUUAUUGGGUTT against Ddx47 the figure was 2.91 (active).
The result for GCUACGUUUACUGACCACATT against Bcat1 reads 1.55 (inactive); that for GGCAAACAUGAAGAGAAGCTT against Hspb8, 0.0665 (inactive); that for CGAGAUCGAGUACUCAACUTT against Vps39, -2.96 (active).
Regarding GGAUCUAUGGGUAUCCUGCTT against Adam1a, the z-score is -1.8 (inactive).
The result for GGGAGGAAGAAGAAGGUCATT against Atp1b4 reads -0.193 (inactive); that for CCGUCCAUUGCACUGGAUATT against Arntl2, 0.024 (inactive).
With “GGACCAAAAGGAAAAUCCATT against Kcnj6” the figure was -1.05 (inactive).
As to GCCUCAAUUGUUUACUUAUTT against Edn2, the z-score was 0.404 (inactive).
Turning to GCGUGGAUAGUUUCACAGCTT against Fbp1, the z-score was -0.142 (inactive).
With GCAUCUCACUUUUGACCUATT against Retreg2 the figure was 0.928 (inactive); with GGAUAGCAGCUGAGUUUUATT against Asb5, 2.57 (active).
For the sequence GGACAAGGAGGAUUUCUUCTT against Nprl2, the z-score was -0.226 (inactive).
